Most compounds without a hit are left out; they make up all but 12% or so of the library.
BAZ2B block: BAZ2B (human) inhibition | Q9UIF8 | 360,000 compounds, 4.4% hits | Potency, µM (series often up to 114 µM), hits mostly inhibitors | AlphaScreen BAZ2B-H3K14Ac peptide displacement; note: nearly all actives have a fitted effect of over 60% in size
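Complex of BAZ2B and biotin-H3K14Ac (50 nM apiece) forms over 30 min at RT, then faces library compounds up to 110 uM for another 30 min; AlphaScreen beads added, 20 min dark incubation, luminescence read.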
Sfp inh: blocks B. subtilis Sfp PPTase activity; Biochemical Sfp PPTase activity, qHTS; Potency, µM, usual class: inhibitors; 310,000 compounds, 3.5% hits; AID 1490;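 note: the enzyme is Sfp with the accession as filed and its product quenches rhodamine fluorescence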
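Sfp 15 nM + cpd, 15 min RT; start w/ rhodamine-CoA 5 uM, BHQ-2-YbbR 12.5 uM (final); 50 mM Hepes pH 7.6, 10 mM MgCl2, 0.01% NP-40, 0.01% BSA; read 525/598 nm at 0 and 30 min.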
JMJD2A Tudor inh: inhibitors of human JMJD2A Tudor domain. O75164. AlphaScreen JMJD2A-Tudor / H3K4me3 peptide binding. Potency, µM (doses to about 114 µM), actives largely listed as inhibitors. 390,000 compounds, 4.4% hits; note: nearly all actives have a fitted effect of over 50% in size
HP1b chromo inh: inhibitors of HP1-beta chromodomain binding to methylated histone tails; P83916; AlphaScreen HP1-beta / biotin-H3K9me3 peptide binding; Potency, µM (titrated, usually from 114 µM), most hits filed as inhibitors; 390,000 compounds, 0.56% hits; note: nearly all actives have a fitted effect of over 70% in size
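HP1-beta protein (50 nM final) preincubated 30 min at room temperature with biotinylated H3(1-18)K9me3 peptide (50 nM) in PBS pH 7.4, 0.01% Tween-20, then compound added for 30 min. AlphaScreen streptavidin donor/nickel chelate acceptor beads (10 ug/mL final), 30 min dark, luminescence read.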
G9a block: inhibitors of human histone lysine methyltransferase G9a. 350,000 compounds, 8.8% hits. G9a H3K9 monomethylation, AlphaScreen, 2 h. Potency, µM (series often up to 102 µM), hits mostly inhibitors. AID 504332; note: nearly all actives have a fitted effect of over 75% in size
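AlphaScreen read-out: biotin-H3K9 peptide (500 nM) methylation by 20 nM enzyme with 20 uM SAM, 2 h at room temperature after 15 min compound preincubation; anti-monomethyl H3K9 antibody plus donor/acceptor beads, 10 min dark.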
PLK1 PBD block: blocks phosphopeptide binding to human PLK1 polo-box domain | P53350 | Plk1 PBD binding of FITC phosphopeptide, fluorescence polarization | Potency, µM, most hits filed as inhibitors | 360,000 compounds, 2.8% hits | AID 720504; note: series mostly up to about 57 µM; nearly all actives have a fitted effect of over 65% in size
Target sequence (P53350 whole entry, looked up, the tested form may be a part): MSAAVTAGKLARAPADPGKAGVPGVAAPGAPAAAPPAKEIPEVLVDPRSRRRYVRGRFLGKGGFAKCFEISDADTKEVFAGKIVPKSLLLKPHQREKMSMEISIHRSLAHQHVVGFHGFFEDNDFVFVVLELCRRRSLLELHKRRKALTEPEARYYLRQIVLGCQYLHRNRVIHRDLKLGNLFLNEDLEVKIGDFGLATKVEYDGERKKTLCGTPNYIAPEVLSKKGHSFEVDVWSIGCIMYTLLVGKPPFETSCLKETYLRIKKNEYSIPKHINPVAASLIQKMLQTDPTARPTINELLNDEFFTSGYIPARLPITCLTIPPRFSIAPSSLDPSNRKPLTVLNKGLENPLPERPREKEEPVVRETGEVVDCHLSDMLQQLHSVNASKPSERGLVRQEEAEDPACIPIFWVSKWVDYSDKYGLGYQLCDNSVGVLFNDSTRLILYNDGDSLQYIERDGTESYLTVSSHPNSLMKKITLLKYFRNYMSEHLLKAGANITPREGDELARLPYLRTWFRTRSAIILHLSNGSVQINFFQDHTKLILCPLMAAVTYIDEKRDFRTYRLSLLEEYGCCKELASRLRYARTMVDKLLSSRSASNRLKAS
Each line names hits and unclear results; the compound was inactive in the other large screens. Calls come from the whole dose curve; as a rule, active = well fitted curve in the direction sought with a large enough effect; inconclusive = small, poorly fitted or top-dose-only effect, or another doubt; inactive = no such curve, though single readings can be large; an effect the other way counts as inactive or inconclusive.

CCOC(=O)N1CCN(C2=C(NS(=O)(=O)c3ccc(Br)cc3)C(=O)c3ccccc3C2=O)CC1	none (no result: BAZ2B block, Sfp inh, JMJD2A Tudor inh, HP1b chromo inh, G9a block)
CC(CCc1ccccc1)NC(=O)CNC(=O)N1CC(=O)Nc2ccccc21 (stereo not given)	none (no result: G9a block)
Cc1cc(C(=O)COc2cc(F)ccc2[N+](=O)[O-])c(C)n1C1CC1	BAZ2B block inconclusive, JMJD2A Tudor inh inconclusive, G9a block 35µM
CC1CCC(N2CCNCC2)CC1 (stereo not given)	none
C/C(=N\NC(N)=O)C1(C)CCCCC1	none
O=C(CN1CCCCCC1)N/N=C/c1ccc(Cl)c(Cl)c1	BAZ2B block 50µM, JMJD2A Tudor inh 8.9µM, G9a block 13µM
O=C(CN1CCC(NC(=O)Nc2ccccc2)CC1)Nc1ccc([N+](=O)[O-])cc1	none
Cc1ccc(C)c(OCCCCN2CCNCC2)c1C	G9a block inconclusive
Cc1ccc(C(=O)NC(c2ccccc2)C(Cl)Cl)cc1 (stereo not given)	G9a block 50µM
COc1ccc(-c2ccc(CN3C(C)C(=O)N(Cc4cn(CCC5OCCO5)nn4)CCS3(=O)=O)cc2)cc1 (stereo not given)	PLK1 PBD block 42.3µM (no result: BAZ2B block, Sfp inh, JMJD2A Tudor inh, HP1b chromo inh, G9a block)
C=C(C)CSc1nc2sc3c(c2c(=O)n1C1CCCCC1)CCN(C)C3	BAZ2B block inconclusive, JMJD2A Tudor inh inconclusive (no result: G9a block)
O=C(c1ccco1)N1N=C(c2ccco2)CC1c1ccc(Cl)cc1Cl (stereo not given)	none (no result: Sfp inh)
CS/C(N)=N/N=C/c1cc(Br)cc(Br)c1O	BAZ2B block 13µM
COc1ccccc1/C=C/c1nc(C#N)c(NC2CCCCC2)o1	none (no result: Sfp inh, PLK1 PBD block)
C=CCSC1=N/C(=C\c2sccc2C)C(=O)S1	none (no result: G9a block)
COc1ccccc1C(=O)NC(=S)Nc1ccc(N2CCOCC2)c(Cl)c1	Sfp inh 31.6µM, G9a block 8.91µM, PLK1 PBD block inconclusive
CCOc1ccccc1Nc1nc(N)nc(CSc2nncn2C)n1	none
CCOC(=O)c1c(C)n(-c2ccc(C)cc2)c2ccc(OCC(O)CN3CCN(C)CC3)cc12 (stereo not given)	Sfp inh 40µM, JMJD2A Tudor inh inconclusive, G9a block 50µM (no result: BAZ2B block)
C/C(CC(=O)Nc1ccc(N(C)C)cc1)=N\NC(=O)c1ccc(Cl)cc1Cl	BAZ2B block inconclusive, JMJD2A Tudor inh inconclusive
CC(C)=CCc1c(O)cc2occ(-c3ccc4c(c3)OCO4)c(=O)c2c1O	none (no result: BAZ2B block, JMJD2A Tudor inh, HP1b chromo inh, PLK1 PBD block)
COc1cc(/C=C2\SC(c3ccc(C)cc3)=NC2=O)cc(OC)c1OC	Sfp inh inconclusive, JMJD2A Tudor inh 56.2µM, HP1b chromo inh inconclusive, G9a block 1µM
CC[C@H](CC[C@H](C)[C@@H]1CC[C@@H]2[C@H]3CC=C4C[C@@H](O)CC[C@]4(C)[C@H]3CC[C@]21C)C(C)C	none (no result: BAZ2B block, JMJD2A Tudor inh, HP1b chromo inh, PLK1 PBD block)
COc1ccc(-c2csc(-c3cccnc3)n2)cc1C	Sfp inh 50µM
COc1ccc2cc(-c3csc(-c4cccnc4)n3)ccc2c1	BAZ2B block inconclusive
Clc1ccc(OCCCCSc2ncccn2)cc1	G9a block inconclusive, PLK1 PBD block 30µM
Cc1ccc(C(=O)Nc2nc(-c3ccccn3)cs2)cc1S(=O)(=O)N1CCOCC1	BAZ2B block 25.1µM, G9a block inconclusive, PLK1 PBD block 7.52µM (no result: Sfp inh)
O=C(NCC(=O)N(Cc1cccs1)C(C(=O)NC1CCCC1)c1ccncc1)c1ccco1 (stereo not given)	BAZ2B block inconclusive, Sfp inh 25µM, G9a block inconclusive
CN1CCCN(S(=O)(=O)c2ccc3ccccc3c2)CC1	G9a block inconclusive
C=CCn1c(SCc2csc(-c3ccc(Cl)cc3)n2)nnc1-c1ccccc1OC	G9a block 70.8µM
Cc1ccc(C)n1-c1ccc(-c2nnco2)cc1	G9a block 45µM (no result: JMJD2A Tudor inh, HP1b chromo inh, PLK1 PBD block)
Cc1ccc2oc(=O)c3cc(C(=O)N4CCN(c5ccccc5)CC4)sc3c2c1	none (no result: Sfp inh, PLK1 PBD block)
Cc1nc(N)sc1-c1csc(Nc2ccc(S(N)(=O)=O)cc2)n1	BAZ2B block 50µM, JMJD2A Tudor inh inconclusive, G9a block inconclusive
CCOC(=O)C1CCN(C(=O)C2CCN(C3=NS(=O)(=O)C(c4ccc(C)cc4)=C3CC)CC2)CC1	none (no result: Sfp inh, PLK1 PBD block)
O=C1NC(c2ccccn2)Nc2sc3c(c21)CCC3 (stereo not given)	BAZ2B block inconclusive, Sfp inh 32µM, JMJD2A Tudor inh inconclusive, G9a block 22µM

Screening data as filed in PubChem BioAssay.
